Source: PubChem BioAssay AID651812 (National Center for Advancing Translational Sciences (NCATS), 2012)
The whole screen tested about 2,100 compounds, of which about 650 (31%) were called active. Not shown: some 16% with an inconclusive outcome. Calls come from the whole dose curve; as a rule, active = well fitted inhibition curve with a large enough effect; inconclusive = small, poorly fitted or top-dose-only effect; inactive = flat fitted curve, though single readings scatter. Some of the results follow.

experiment: qHTS for inhibitors of Vif-A3G interactions: Cherry picks; settings: HeLa A3G-eYFP + Vif (tagged APOBEC3G with the HIV-1 protein that degrades it), 24 h; Potency: eYFP fluorescence increase; series mostly up to 36.9 µM; activity, negative = fluorescence increase: at the top concentration; note: nearly all actives have a fitted effect of over 80% in size; for activity, negative = fluorescence increase: % of control where 0% means no effect
Summary of the method: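 Cherry-picked compounds tested at several concentrations on A3G-eYFP/Vif HeLa cells for 24 hours; loss of Vif-driven degradation read as eYFP fluorescence by cytometric plate imaging, 488 nm excitation, 500-530 nm emission.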
Potency is the fitted concentration of half-maximal effect.

Compound | activity, negative = fluorescence increase | Potency
Cc1c(C(=O)Nc2ccc(C(C)C)cc2)sc2nc3n(c(=O)c12)CCC3 | -1.38% [at 46.1 µM] (inactive) | 
CCOC(=O)c1c(C)sc(-c2c(-c3ccccc3)[nH]c3[nH]c(=O)[nH]c(=O)c23)c1O |  | 7.31 µM (active)
O=C(/C=C/c1ccccc1)Nc1ncn[nH]1 | -2.53% (inactive) | 
O=C(c1ccccc1)c1c2c(cc3sc4ccccc4[n+]13)-c1cccc3cccc-2c13 | -3.2% (inactive) | 
COc1ccc(/C=C/C(=O)c2ccc([N+](=O)[O-])o2)cc1 | -6.52% (inactive) | 
O=C(OCCC12CC3CC(CC(C3)C1)C2)c1ccc(NCc2cc(O)ccc2O)cc1 | -3.77% (inactive) | 
CCCn1c(CN2CCN(C(=O)OCC)CC2)nc2cc(NC(=O)C(C)C)ccc21 | 0.103% (inactive) | 
N#C/C(=C\c1ccc(N2CCOCC2)o1)C(=O)NC1CCCCC1 |  | 15.8 µM (active)
COc1ccc(OC)c(C2C=C(c3ccc(C)c(C)c3)Nc3nnnn32)c1 (configuration not stated) | -0.067% (inactive) | 
CC(=O)Oc1ccc(N2C(=O)c3cccc4c([N+](=O)[O-])ccc(c34)C2=O)cc1 |  | 1.46 µM (active)
O=S(=O)(Nc1nc2ccccc2nc1N1CCN(c2ccccc2)CC1)c1ccc(F)cc1 | -15.1% [at 46.1 µM] (inactive) | 
COc1ccc(S(=O)(=O)N2c3ccccc3OCC2CC(=O)O)cc1 (configuration not stated) | -10.8% (inactive) | 
Cc1cc(NC(=O)NC(=O)c2ccccc2NC(=O)C(C)N)ccc1Oc1ncc(Br)cn1 (configuration not stated) | -14.1% (inactive) | 
O=C(NC12CC3CC(CC(C3)C1)C2)c1ccc([N+](=O)[O-])o1 | -1.29% (inactive) | 
CCc1ccc2nc(SCC(=O)Nc3ccccc3N3CCOCC3)c(C#N)cc2c1 | -24.4% [at 46.1 µM] (inactive) | 
CC1(C)CCN2CCC(C)(C)c3c(O)ccc1c32 |  | 14 µM (active)
O=C(O)CSc1c2ccccc2cc2ccccc12 | -2.38% (inactive) | 
O=C(O)c1ccccc1N/N=C/c1c(Sc2nnnn2-c2ccccc2)nc2ccccn2c1=O |  | 3.53 µM (active)
COc1cccc(NC(=O)Nc2nc(-c3ccc(OC)c(OC)c3)cs2)c1 | 1.93% (inactive) | 
CC(OC(=O)/C(C#N)=C/c1ccc(N(C)C)cc1)C(=O)N(C)Cc1ccccc1 (configuration not stated) |  | 18.4 µM (active)
CC1Cc2cc(S(=O)(=O)CCC(=O)NCc3ccc(Cl)cc3)ccc2N1C(=O)C1CC1 (configuration not stated) | -12.7% [at 46.1 µM] (inactive) | 
N#CC1=C(N)Oc2cc(N)ccc2C1c1ccccc1 (configuration not stated) | -1.01% (inactive) | 
CC(/C=N/NC(=O)c1cc(-c2ccc(C)s2)[nH]n1)=C\c1ccccc1 | -1.03% (inactive) | 

Compound | activity, negative = fluorescence increase | Potency
O=[N+]([O-])c1ccccc1SNc1ccccc1 | -7.17% (inactive) | 
CCOC(=O)CCc1ccc(NC(=O)/C=C/c2ccc([N+](=O)[O-])o2)cc1 |  | 23.1 µM (active)
N#Cc1c(C(F)(F)F)cc(-c2cccs2)nc1SCC(=O)Nc1cccc(Cl)c1 | -1.81% [at 46.1 µM] (inactive) | 
CCOc1ccccc1C(=O)Nc1ccsc1C(=O)OC | 1.29% (inactive) | 
O=[N+]([O-])c1ccc(/C=C/C2=NN(c3ccccc3)C(c3ccco3)C2)o1 (configuration not stated) |  | 3.66 µM (active)
Cc1cccc(N=C2NC(=O)/C(=C/c3cccn3C)S2)c1 | 0.0988% (inactive) | 
Cc1ccc(NC(=O)Cn2ncc(Cl)c(Cl)c2=O)cc1S(=O)(=O)N1CCCCC1 | -4% (inactive) | 
O=c1c2ccccc2sc2ccc(NCCCN3CCOCC3)cc12 |  | 18.4 µM (active)
Nc1c(C(=O)C2CC2)sc2nc(-c3cccs3)cc(C(F)(F)F)c12 |  | 2.31 µM (active)
O=C(/C=C/c1cccs1)NCc1ccc2c(c1)OCO2 | 3.17% [at 46.1 µM] (inactive) | 
Cc1cc(-c2ccccc2)c2c3c(c(-c4ccccc4)n2n1)c(=O)n(C)c(=O)n3C |  | 18.4 µM (active)
CCN(CC)c1ccc(/C=C/C2=C3C=CC=CC3NC=C2)cc1 (configuration not stated) |  | 18.4 µM (active)
NNC(=O)c1oc2nc(-c3ccccc3)cc(-c3ccco3)c2c1N |  | 20.6 µM (active)
CN1/C(=C\C=C2/SC(=S)N(CC(=O)O)C2=O)C(C)(C)c2ccccc21 |  | 1.3 µM (active)
COc1ccccc1-c1c(C#N)c(N)nc2c1CCc1ccccc1-2 | 0.0212% (inactive) | 
Cc1ccc2ccc3c(c2n1)NS(=O)(=O)c1ccc(C(F)(F)F)cc1-3 | -3.25% [at 46.1 µM] (inactive) | 
N#C/C(=C\c1ccc(C(=O)O)cc1)c1nc2sc3c(c2c(=O)[nH]1)CCCC3 | -12.3% [at 46.1 µM] (inactive) | 
Cc1ccc(-n2c(O)c(/C=C3/C(c4ccccc4)=Nc4ccccc43)c(=O)[nH]c2=O)cc1 | -3.5% (inactive) | 
CCOc1cc(N(CC)CC)ccc1/C=C(/C#N)c1nc2ccccc2[nH]1 |  | 4.61 µM (active)
COc1cc(/C=C2/CCC/C(=C\c3cc(O)c(OC)c(Cl)c3)C2=O)cc(Cl)c1O |  | 18.4 µM (active)
CCCCN1C(=O)C2Cc3c([nH]c4ccccc34)CN2C1=S (configuration not stated) |  | 14 µM (active)
COc1cccc(C2=CC(c3ccccc3)n3nnnc3N2)c1 (configuration not stated) | -0.672% (inactive) | 
O=C1[C@@H]2[C@@H](CN3CN(c4ccccc4)N=C(c4ccccc4)[C@@]23c2ccccc2)C(=O)N1c1ccccc1 | -0.0506% [at 46.1 µM] (inactive) | 

Compound | activity, negative = fluorescence increase | Potency
N#C/C(=C/c1ccc(N2CCOCC2)o1)C(=O)NC1CCCCC1 |  | 18.4 µM (active)
COc1ccc2c(C)cc(SCC#N)nc2c1 |  | 18.4 µM (active)
COc1ccc(C(=O)c2ccc(OC)c(OC)c2OC)cc1 | -6.12% (inactive) | 
COC1=C/C(=C/c2c(N)n3nc(-c4ccc(C)cc4)sc3nc2=O)C=CC1=O |  | 14.6 µM (active)
C=CCSc1nc2sc3c(c2c(=O)n1CC)CCC3 | 1.48% [at 46.1 µM] (inactive) | 
CC1C/C(=N\NC(N)=S)c2cc(Cl)ccc2S1 (configuration not stated) | 6.57% [at 46.1 µM] (inactive) | 
COc1ccc2nccc(/C=C/c3ccc(N(C)C)cc3)c2c1 |  | 18.4 µM (active)
CC(CC(=O)Nc1ccc2c(c1)c(=O)n(C)n2Cc1ccc(F)cc1)c1ccccc1 (configuration not stated) | -4.1% (inactive) | 
CCC(=C/c1sc2ccc3ccccc3c2[n+]1C)/C=C1\Sc2ccc3ccccc3c2N1C | -6.59% [at 46.1 µM] (inactive) | 
C(=C/c1nccc2c1[nH]c1ccccc12)/c1ccc2c(c1)OCO2 | -7.14% (inactive) | 
O=C(NCc1cccnc1)c1ccc([N+](=O)[O-])o1 | -7.07% (inactive) | 
N#Cc1c(-c2ccccc2F)cc(C2CC2)nc1SCC(=O)c1cccs1 |  | 17.7 µM (active)
Cc1ccc2nc3c(cc(S(=O)(=O)c4ccccc4)c(=N)n3Cc3ccco3)c(=O)n2c1 |  | 29.1 µM (active)
COc1ccccc1-c1cc(C(=O)NN)[nH]n1 | 2.82% (inactive) | 
CC(=O)Nc1ccc(S(=O)(=O)Nc2nc3ccccc3nc2Sc2nncn2C)cc1 | -27.3% [at 46.1 µM] (inactive) | 
O=C1OCC2=C1C(c1ccc3c(c1)OCO3)c1cc3c(cc1O2)OCO3 (configuration not stated) | -11.2% (inactive) | 
COc1ccccc1NC1=NC(c2ccc(Cl)cc2)N=C(N)N1 (configuration not stated) | -5.12% (inactive) | 
CCn1cc(/C=C/c2cc[n+](C)cc2)c2ccccc21 |  | 1.77 µM (active)
O=C(O)CSc1cc(NS(=O)(=O)c2cccc([N+](=O)[O-])c2)c2ccccc2c1O | 1.69% (inactive) | 
Cc1ccc2c(c1)C=CC(C#N)N2C(=O)c1ccccc1 (configuration not stated) | -2.86% (inactive) | 
C/C(CCC(C)C)=N\NC(=S)NCc1ccccc1 | 4.1% [at 46.1 µM] (inactive) | 
